Values joined by “and” are separate entries in the source; they are usually repeats but may differ in a detail not shown here. Equal entries are not always repeated. Records with an inconclusive call do not appear. Where a structure was tested more than once in an assay, its records may differ in their call. Active and inactive are the calls of the source. The call rests on the fitted dose curve; in most records, active means well fitted curve in the direction sought with a large enough effect in the repeat runs; inconclusive means weak or mixed curves; inactive means no such curve, though single readings can be large; an effect the other way counts as inactive or inconclusive.
Further: nearly all actives have a fitted effect of over 50% in size.
On the % scale 0 is the no-effect control and ±100 the full control effect; potency means the concentration at half of the fitted maximal effect.

A short description of the first test: qHTS RealTime-Glo MT Cell Viability Assay in HepG2 cells - 16 hour (AID 1224885). Conditions: RealTime-Glo luminescence; series mostly up to 76.8 µM; activity change, negative = cytotoxic: at the top concentration. The method, boiled down: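 Cell number in HepG2 cultures estimated from NanoLuc luminescence generated by metabolic reduction of a prosubstrate by living cells. The homogeneous, nonlytic format allowed repeated reads at 0, 8, 16, 24, 32 and 40 h of compound exposure.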
As to `Nc1ccc2cc(S(=O)(=O)O)cc(O)c2c1N=Nc1ccccc1C(F)(F)F`, the “activity change, negative = cytotoxic” value was -6.94% (inactive).
Same read-out and setting: in the case of `CN(C)[C@@H]1C(=O)C(C(N)=O)=C(O)[C@@]2(O)C(=O)C3=C(O)c4c(O)cccc4C[C@H]3C[C@@H]12` it was -4.2% [at 35.3 µM] (inactive); in that of `C1CCCC1`, -0.0497% (inactive).
For `CCCC(c1cc(C(C)(C)C)c(O)cc1C)c1cc(C(C)(C)C)c(O)cc1C`, the Potency was 44.2 µM (active).
Still for that read-out and setting: in the case of `Oc1cc2ccccc2c2ccccc12` it was 11 µM (active).
Same read-out and setting: in the case of `Clc1ccccc1C(c1ccccc1)(c1ccccc1)n1ccnc1` it was 24.5 µM (active) and inactive.

A further test in a line: qHTS RealTime-Glo MT Cell Viability Assay in HEK293 cells - 24 hour (AID 1224886). On activity change, negative = cytotoxicity: top concentration of the series differs between compounds. Conditions: RealTime-Glo luminescence; series mostly up to 76.8 µM; activity change, negative = cytotoxicity: at the top concentration. The method, boiled down: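 Homogeneous bioluminescent viability format in HEK293 cells (600 cells/well). Following 5 h at 37 C/5% CO2, 23 nL compound was pintooled; the signal was measured repeatedly during 40 h incubation.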
Consider `C[C@@H](NCCCc1cccc(C(F)(F)F)c1)c1cccc2ccccc12`, for which the Potency was 23.9 µM (active).
Regarding `CC(C)(C)C(=O)OCOC(=O)[C@@H]1N2C(=O)[C@@H](NC(=O)[C@H](N)c3ccccc3)[C@H]2SC1(C)C`, the “activity change, negative = cytotoxicity” value is 4.17% [at 35.3 µM] (inactive).
Same read-out and setting: in the case of `O=[N+]([O-])c1ccccc1Nc1ccccc1` it was -1.75% (inactive).
For the compound `CC(C)(C)c1ccc(C(=O)O)cc1`, the “activity change, negative = cytotoxicity” value is -9.45% (inactive).
Still for that read-out and setting: in the case of `CCCCCCCC(=O)[O-].CCCCCCCC(=O)[O-].[Zn+2]` it was 7.94% [at 35.3 µM] (inactive); in that of `CCCCCCCCCCC=O`, 0.0233% (inactive).
On to `CCCCCCCC[P+](CCCCCCCC)(CCCCCCCC)CCCCCCCC`, for which the Potency was 1.73 µM (active).
In the case of `C[C@H](CCC(=O)O)[C@H]1CC[C@H]2[C@@H]3CC[C@@H]4C[C@H](O)CC[C@]4(C)[C@H]3CC[C@]12C`, the Potency result is “inactive”.
With `CC(C)c1ccc2c(c1)CC[C@H]1[C@](C)(CN)CCC[C@]21C`, the Potency was 12.3 µM (active).
Take `O=C(O)c1ccc(Cl)c(Cl)c1`: the “activity change, negative = cytotoxicity” value was 0.35% (inactive).
On to `NC(=NCCCCCCN=C(N)/N=C(\N)Nc1ccc(Cl)cc1)/N=C(\N)Nc1ccc(Cl)cc1`, for which the Potency is 10.9 µM (active) [middle of 5 runs].
For the compound `COc1cccc(N)c1`, the “activity change, negative = cytotoxicity” value was -0.718% (inactive).
Regarding `CCCCCCCC/C=C/CCCCCCCC1=NCCN1CCO`, the Potency is 19.5 µM (active).
Same read-out and setting: under `Cc1cc(O)c2ccccc2c1O` stands 7.56 µM (active); under `O=C1C=CC(=O)N1c1ccc(Cc2ccc(N3C(=O)C=CC3=O)cc2)cc1`, 13.8 µM (active).
Regarding `O=C1C=CC(=O)N1`, the Potency was 12.6 µM (active).
In the case of `CCCCCCCC/C=C\CCCCCCCCOCCO`, the Potency is 3.19 µM (active).
Same read-out and setting: under `Cc1cc(O)c(C(C)(C)C)cc1Sc1cc(C(C)(C)C)c(O)cc1C` stands 21.8 µM (active).
Turning to `NNC(=O)c1cccc(C(=O)NN)c1`, the “activity change, negative = cytotoxicity” value is -5.83% (inactive).
Take `CCCCCCCCNC(C)C(O)c1ccc(SC(C)C)cc1` (configuration not stated): the Potency was 9.52 µM (active).
Same read-out and setting: in the case of `CC[C@H]1O[C@]2(CC[C@@H]1C)C[C@@H]1C[C@@H](C/C=C(\C)C[C@@H](C)/C=C/C=C3\CO[C@@H]4[C@H](O)C(C)=C[C@@H](C(=O)O1)[C@]34O)O2` it was 34.4 µM (active).
In the case of `CN(C)[C@@H]1C(=O)C(C(N)=O)=C(O)[C@@]2(O)C(=O)C3=C(O)c4c(O)ccc(Cl)c4[C@@H](O)[C@H]3C[C@@H]12`, the “activity change, negative = cytotoxicity” value is -0.563% [at 35.3 µM] (inactive).
`CC(=O)N1CCN(c2ccc(OC[C@H]3CO[C@](Cn4ccnc4)(c4ccc(Cl)cc4Cl)O3)cc2)CC1`: the Potency is 21.9 µM (active).
With `COc1ccc(C(=O)/C(Br)=C\C(=O)O)cc1`, the Potency was 38.9 µM (active).
For the compound `CN(C)CCCOC1(Cc2ccccc2)CCCCCC1`, the “activity change, negative = cytotoxicity” value was 2.16% [at 35.3 µM] (inactive).
Consider `O=C1CCCCCN1SSN1CCCCCC1=O`, for which the “activity change, negative = cytotoxicity” value is 14.9% (inactive).
For `O=C(c1ccc(O)cc1O)c1ccc(O)cc1O`, the Potency result was “inactive”.
With `OCCN1CCN(CC/C=C2/c3ccccc3Sc3ccc(C(F)(F)F)cc32)CC1`, the Potency is 19 µM (active).
Consider `Nc1ccc2cc(S(=O)(=O)O)cc(O)c2c1N=Nc1ccccc1C(F)(F)F`, for which the “activity change, negative = cytotoxicity” value was -0.575% (inactive).
On to `CN(C)[C@@H]1C(=O)C(C(N)=O)=C(O)[C@@]2(O)C(=O)C3=C(O)c4c(O)cccc4C[C@H]3C[C@@H]12`, for which the “activity change, negative = cytotoxicity” value is 0.223% [at 35.3 µM] (inactive).
Regarding `C1CCCC1`, the “activity change, negative = cytotoxicity” value was -6.34% (inactive).
Consider `CCCC(c1cc(C(C)(C)C)c(O)cc1C)c1cc(C(C)(C)C)c(O)cc1C`, for which the Potency was 22.1 µM (active).
With `Oc1cc2ccccc2c2ccccc12`, the Potency was 9.77 µM (active).
The same measure, in the same setting: in the case of `Clc1ccccc1C(c1ccccc1)(c1ccccc1)n1ccnc1` it was 21.9 µM (active) and 6.01 µM (active).

A further test in a line: qHTS RealTime-Glo MT Cell Viability Assay in HEK293 cells - 8 hour (AID 1224887). On activity change, negative = cytotoxicity: top concentration of the series differs between compounds. Conditions: RealTime-Glo luminescence; series mostly up to 76.8 µM; activity change, negative = cytotoxicity: at the top concentration. The method, boiled down: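 Real-time viability in HEK293: signal arises when living cells convert a prosubstrate for NanoLuc in the medium, so luminescence tracks viable cell number. Compound (23 nL, DMSO) added 5 h post-seeding; kinetic reads at 0–40 h, 37 C.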
Consider `C[C@@H](NCCCc1cccc(C(F)(F)F)c1)c1cccc2ccccc12`, for which the Potency is 23.9 µM (active).
With `CC(C)(C)C(=O)OCOC(=O)[C@@H]1N2C(=O)[C@@H](NC(=O)[C@H](N)c3ccccc3)[C@H]2SC1(C)C`, the “activity change, negative = cytotoxicity” value is 1.58% [at 35.3 µM] (inactive).
Turning to `O=[N+]([O-])c1ccccc1Nc1ccccc1`, the “activity change, negative = cytotoxicity” value is -14.5% (inactive).
Consider `CC(C)(C)c1ccc(C(=O)O)cc1`, for which the “activity change, negative = cytotoxicity” value is 1.57% (inactive).
As to `CCCCCCCC(=O)[O-].CCCCCCCC(=O)[O-].[Zn+2]`, the “activity change, negative = cytotoxicity” value is 2.61% [at 35.3 µM] (inactive).
For `CCCCCCCCCCC=O`, the “activity change, negative = cytotoxicity” value is 1.2% (inactive).
In the case of `CCCCCCCC[P+](CCCCCCCC)(CCCCCCCC)CCCCCCCC`, the Potency was 6.13 µM (active).
Same read-out and setting: under `C[C@H](CCC(=O)O)[C@H]1CC[C@H]2[C@@H]3CC[C@@H]4C[C@H](O)CC[C@]4(C)[C@H]3CC[C@]12C` stands “inactive”; under `CC(C)c1ccc2c(c1)CC[C@H]1[C@](C)(CN)CCC[C@]21C`, 21.9 µM (active).
Take `O=C(O)c1ccc(Cl)c(Cl)c1`: the “activity change, negative = cytotoxicity” value was 1.89% (inactive).
Still for that read-out and setting: in the case of `COc1cccc(N)c1` it was -1.69% (inactive).
Take `CCCCCCCC/C=C/CCCCCCCC1=NCCN1CCO`: the Potency was 43.6 µM (active).
Take `Cc1cc(O)c2ccccc2c1O`: the Potency was 5.35 µM (active).
The same measure, in the same setting: in the case of `O=C1C=CC(=O)N1c1ccc(Cc2ccc(N3C(=O)C=CC3=O)cc2)cc1` it was 21.9 µM (active); in that of `O=C1C=CC(=O)N1`, 15.9 µM (active).
Turning to `Cc1cc(O)c(C(C)(C)C)cc1Sc1cc(C(C)(C)C)c(O)cc1C`, the Potency was 24.5 µM (active).
Regarding `NNC(=O)c1cccc(C(=O)NN)c1`, the “activity change, negative = cytotoxicity” value was 3.73% (inactive).
As to `CCCCCCCCNC(C)C(O)c1ccc(SC(C)C)cc1` (configuration not stated), the Potency is 10.7 µM (active).
On the same count and under the same terms, under `CC[C@H]1O[C@]2(CC[C@@H]1C)C[C@@H]1C[C@@H](C/C=C(\C)C[C@@H](C)/C=C/C=C3\CO[C@@H]4[C@H](O)C(C)=C[C@@H](C(=O)O1)[C@]34O)O2` stands 43.3 µM (active).
`CN(C)[C@@H]1C(=O)C(C(N)=O)=C(O)[C@@]2(O)C(=O)C3=C(O)c4c(O)ccc(Cl)c4[C@@H](O)[C@H]3C[C@@H]12`: the “activity change, negative = cytotoxicity” value is 0.784% [at 35.3 µM] (inactive).
As to `CC(=O)N1CCN(c2ccc(OC[C@H]3CO[C@](Cn4ccnc4)(c4ccc(Cl)cc4Cl)O3)cc2)CC1`, the Potency is 24.5 µM (active).
As for `CN(C)CCCOC1(Cc2ccccc2)CCCCCC1`, the “activity change, negative = cytotoxicity” value was 5.06% [at 35.3 µM] (inactive).
As for `Oc1c(Cl)cc(Cl)c2cccnc12`, the “activity change, negative = cytotoxicity” value was -15.6% [at 35.3 µM] (inactive).
For the compound `O=C1CCCCCN1SSN1CCCCCC1=O`, the “activity change, negative = cytotoxicity” value was -26% (inactive).
Regarding `O=C(c1ccc(O)cc1O)c1ccc(O)cc1O`, the Potency result is “inactive”.
With `OCCN1CCN(CC/C=C2/c3ccccc3Sc3ccc(C(F)(F)F)cc32)CC1`, the Potency is 21.3 µM (active).
For the compound `Nc1ccc2cc(S(=O)(=O)O)cc(O)c2c1N=Nc1ccccc1C(F)(F)F`, the “activity change, negative = cytotoxicity” value was -6.28% (inactive).
Still for that read-out and setting: under `CN(C)[C@@H]1C(=O)C(C(N)=O)=C(O)[C@@]2(O)C(=O)C3=C(O)c4c(O)cccc4C[C@H]3C[C@@H]12` stands 5.04% [at 35.3 µM] (inactive); under `C1CCCC1`, -7.53% (inactive).
As to `CCCC(c1cc(C(C)(C)C)c(O)cc1C)c1cc(C(C)(C)C)c(O)cc1C`, the Potency is 44.2 µM (active).
As for `Oc1cc2ccccc2c2ccccc12`, the Potency is 3.47 µM (active).
Turning to `Clc1ccccc1C(c1ccccc1)(c1ccccc1)n1ccnc1`, the Potency is 24.5 µM (active).

Values taken from PubChem BioAssay (Tox21).
